From PubChem BioAssay (NCI)
Compounds without any hit were thinned out: in the full panel of roughly 83,000, 20% have a hit.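 The test compound was applied at a single concentration to cells in 96-well plates for 48 hours, and percent growth was recorded.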 Unmarked numbers belong to inactive results. Activity calls are given as the source filed them. Rule for the calls: active = growth percent below 10; inactive = the rest.

The compounds below were run on NCI-H23 lung (assay: NCI-60 one-dose screen, 48 h (100 = growth as untreated, 0 = no growth, -100 = all killed)). Conditions: 10 µM unless noted.
With `COc1cc2oc(-c3cccc(C(=O)Nc4cccc([N+](=O)[O-])c4)c3)cc(=O)c2c(OC)c1OC` the growth was 41.1%. With `COc1cc2c(c(OC)c1OC)C(=O)CC(c1cccc(NC(=O)c3cc(N)ccc3Cl)c1)O2` (stereo not drawn) the growth was 71.9%. `CCOC(=O)/C=C/c1cccc2c1C(=O)NC(C)(c1cc3cc(Cl)ccc3oc1=O)N2` (stereo not drawn) gave a growth of 50.9%. `CC(C)c1ccc2c(N)c(C(=O)Nc3cccc(C(F)(F)F)c3)sc2n1` was tested, and the growth was 90.5%. Work on `O=C(C1=CNC(=S)NC1c1ccc(O)cc1)c1cc2ccccc2oc1=O` (stereo not drawn) yielded a growth of 102%. `COc1cc(-c2cc(-c3cccc(OCC(=O)O)c3)[nH]c(=O)c2C#N)cc(OC)c1OC` was tested, and the growth was 101%. In the case of `COc1cccc(-c2nc(Nc3ccc(S(N)(=O)=O)cc3)c3ccccc3n2)c1`, the growth is reported as 37.9%. In the case of `N#Cc1c(-c2ccc(Cl)cc2)nc2n[nH]c(-c3ccc(Cl)cc3)c2c1-c1ccc(C(F)(F)F)cc1`, the growth is reported as -13.5% (active). `CC12CC[C@@H]3[C@]4(C)COC(c5cn[nH]c5-c5ccc(Br)cc5)O[C@@H]4CC[C@@]3(C)[C@@H]1CC(C1=CCOC1=O)O2` (stereo partly drawn) showed a growth of 57.3%. For `CC1=C(C(=O)OCc2ccccc2)C(c2c(O)cc(O)cc2O)n2c(nc3ccccc32)N1` (stereo not drawn), the growth was 65.9%. In the case of `COc1ccc2[nH]c(O)c(N=NC(=O)Cn3c(-c4ccccc4)nc4cc(C)ccc43)c2c1`, the growth is reported as 13.4%. `C=C1CC[C@@H]2[C@]3(C)COC(c4cn(-c5ccccc5)nc4-c4ccccc4)O[C@@H]3CC[C@@]2(C)[C@@H]1C/C=C1/C(=O)OC[C@H]1O` (stereo partly drawn) was tested, and the growth was -84.7% (active). Compound `CN(C)CCCNC(=O)c1cc(NC(=O)c2cc(NC(=O)c3ccc(/C=C/c4ccccc4)cc3)cn2C)cn1C` has a growth of 43.9%. For `O=C(NNc1ccccc1)n1c(=O)c2ccccc2c(=O)n1-c1ccccc1`, the growth was 100%. Compound `C(=C\c1cc(/C=C/c2ccccc2)c2ccccc2n1)/c1ccccc1` has a growth of 82.2%. `COc1cc2c(c(OC)c1OC)C(=O)CC(c1cccc(NC(=O)c3cc([N+](=O)[O-])ccc3Cl)c1)O2` (stereo not drawn) was tested, and the growth was 20.1%. `O=c1c2ccccc2nc(-c2ccccc2)n1/N=C/c1ccc2ccccc2c1` gave a growth of 68.2%. `CC(/C=C1\SC(=S)N(CCCC(=O)NC(CC(C)C)C(=O)O)C1=O)=C\c1ccccc1` (stereo not drawn) was tested, and the growth was 96.5%. `CCOc1ccc(C(=O)NC(=S)Nc2ccc(S(N)(=O)=O)cc2)cc1` gave a growth of 97.5% [100 µM]. With `O=C(CCN1C(=O)/C(=C/c2ccc(F)cc2)SC1=S)N1CCOCC1` the growth was 67.9%. `CC1(C)CC[C@]2(C(=O)Nc3ccc(F)cc3)CC[C@]3(C)C(=CCC4[C@@]5(C)C[C@@H](O)[C@H](O)[C@@](C)(CO)C5CC[C@]43C)C2C1` (stereo partly drawn) was tested, and the growth was 49.8%. `NS(=O)(=O)c1ccc(-n2cc(-c3cccc(NC(=O)c4cc(C(F)(F)F)cc(C(F)(F)F)c4)c3)nn2)cc1` was tested, and the growth was 41.1%. For `COc1cc(C2CC(c3cc(OC)c(OC)c(OC)c3)=NN2c2ccccc2)ccc1OCc1ccc(C)cc1` (stereo not drawn), the growth was 101%. `Cc1ccc2c(N)c(C(=O)Nc3ccc(-c4ccccc4)cc3)sc2n1` showed a growth of 42.2%. `C=C1CCC2C3(C)COC(c4ccccc4F)OC3CCC2(C)C1CC(O)C1=CCOC1=O` (stereo not drawn) was tested, and the growth was 80%. For `COc1ccc(-c2nnc3ccc(N/N=C/c4ccc(C)cc4)nn23)cc1`, the growth was 50.7%. Work on `COc1cc(-c2ccc(/C=N/NC(=O)c3[nH]c4ccc(Br)cc4c3-c3ccccc3)o2)cc(OC)c1OC` yielded a growth of 53.9%. In the case of `COc1ccc2c(c1)c(-c1cc3nc(-c4cn(C)c5ncccc45)cc(N)n3n1)cn2C`, the growth is reported as 0.244% (active). Compound `O=C(COc1ccc(NC(=O)Nc2ccccc2)cc1)N=Nc1c(O)[nH]c2ccc([N+](=O)[O-])cc12` has a growth of 10.5%. For `CCCCCCn1c(O)c(N=Nc2nc(-c3cc4ccccc4oc3=O)cs2)c2ccccc21`, the growth was -20.9% (active). `COc1ccc(NC(=O)Cn2c3c(sc2=O)[C@H]2[C@@H](O)[C@@H](O)[C@H](O)[C@@H]2CS3)cc1` showed a growth of 104%. For `CCCCc1c(Nn2cnnn2)no[n+]1[O-]`, the growth was 56.2%. `CN1CCN(/C(=N\c2sc(-c3ccccc3)nc2-c2ccccc2)c2ccccc2)CC1` showed a growth of 104%. For `C=C1CC[C@@H]2[C@]3(C)COC(c4cn[nH]c4-c4ccccc4)O[C@@H]3CC[C@@]2(C)[C@@H]1C/C=C1/C(=O)OCC1O` (stereo partly drawn), the growth was -27.2% (active). In the case of `CN(C)c1ccnc(NCCCSC(c2ccccc2)(c2ccccc2)c2ccccc2)c1`, the growth is reported as 62.7%. Work on `CC12CC[C@@H]3[C@]4(C)COC(c5cn[nH]c5-c5cccc(Br)c5)O[C@@H]4CC[C@@]3(C)[C@@H]1CC(C1=CCOC1=O)O2` (stereo partly drawn) yielded a growth of 38%. For `Brc1ccc(-c2n(Cc3ccc4ccccc4c3)c(-c3ccccc3)c(-c3ccccc3)[n+]2Cc2ccc3ccccc3c2)cc1`, the growth was -89.3% (active). In the case of `O=C(NN1C(=O)/C(=C/C=C/c2ccc([N+](=O)[O-])o2)SC1=S)c1ccc(Cl)cc1`, the growth is reported as -86.7% (active).
